High-throughput results: PubChem BioAssay, National Center for Advancing Translational Sciences (NCATS)
Hits are enriched below; roughly 21% of the tested compounds scored in any of these assays.
Shiga inhibitor: blocks Shiga toxin action in Vero cells; Vero cells, Shiga toxin protein synthesis inhibition reporter; inhibition, % at 38.7 µM; hit rate 9.2% among 290,000; AID 2315; in the data active = inhibition mostly above about 28%, no sharp cut-off; inactive = mostly below about 43%; note: 0% is about no effect
Pf growth 96h: P. falciparum growth inhibition at 96 hour, primary screen for plastid delayed-death inhibitors | hit rate 6.9% among 320,000 | AID 504834 | P. falciparum luciferase reporter growth, 96 h | Potency, µM (series often up to 28.7 µM), inactives show top-dose activity change, negative = inhibition, most hits filed as inhibitors; note: potency is the fitted concentration of half-maximal effect; % is set by controls: 0 for no effect and ±100 for the full control effect
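Two-generation exposure (96 h) targets delayed-death phenotype. Reporter parasites carrying integrated firefly luciferase, in red cells at 2% hematocrit and 0.05% parasitemia final, kept at 37 C, 5% CO2; luminescence loss indicates inhibition.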
Sm TGR inh: blocks Schistosoma mansoni thioredoxin glutathione reductase; purified TGR, DTNB reduction, TNB absorbance 405 nm; hit rate 3% among 360,000; AID 485364; Potency, µM (highest dose often 114 µM), without a hit: at the top dose activity change, negative = inhibition, most hits filed as inhibitors; Q962Y6; note: potency is the fitted concentration of half-maximal effect; % is set by controls: 0 for no effect and ±100 for the full control effect; nearly all actives have a fitted effect of over 60% in size
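TGR 20 nM + NADPH 100 uM (dispensed conc.), cpd preinc 15 min RT; start with NADPH (500 uM addition) then DTNB (15 mM addition). Kinetic TNB absorbance, 405 nm filter. Four-parameter Hill fit across titration.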
NS1 inh: inhibitors of influenza NS1 protein function; Potency, µM (highest dose often 46.1 µM), for inactives: top-dose activity, positive = more growth; hit rate 0.4% among 270,000; AID 2326; calls by dose curve; note: potency is the fitted concentration of half-maximal effect; actives are rising curves; nearly all actives have a fitted effect of over 50% in size
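Growth recovery, yeast-based: influenza A NS1 expressed in S. cerevisiae causes slow growth, and suppressors are detected by OD600. The parent strain without NS1 is used as positive control.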
Pf growth 48h: P. falciparum growth inhibition at 48 hours (one generation) | P. falciparum luciferase growth in erythrocytes, 48 h | Potency, µM (top dose mostly 28.7 µM), inactives show top-dose activity change, negative = inhibition, actives largely listed as inhibitors | hit rate 5.9% among 310,000 | AID 504832; note: potency is the fitted concentration of half-maximal effect; % is set by controls: 0 for no effect and ±100 for the full control effect
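Luciferase-expressing P. falciparum in infected erythrocytes (2% hematocrit, 0.1% parasitemia final) in RPMI 1640/0.5% Albumax were exposed to compound for 48 hours at 37 C, 5% CO2; growth read as luminescence.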
Cycloheximide cs: counter-screen hit for Shiga toxin inhibitors, cycloheximide. cell reporter, cycloheximide protein synthesis inhibition counterscreen. max response, %. hit rate 12% among 300,000. AID 2314; in the data active = max response mostly above about 13%, no sharp cut-off; inactive = mostly below about 14%; note: read at 38.3 µM for the half of the compounds with a filed dose; 0% is about no effect
The depositor's hits bear a star; ? = inconclusive; · = no result given; [ ] = dose if it differs, or a comment. Unless noted, calls come from the whole dose curve; as a rule, active = well fitted curve in the direction sought with a large enough effect; inconclusive = small, poorly fitted or top-dose-only effect, or another doubt; inactive = no such curve, though single readings can be large; an effect the other way counts as inactive or inconclusive.

SMILES	Shiga inhibitor	Pf growth 96h	Sm TGR inh	NS1 inh	Pf growth 48h	Cycloheximide cs
O=C(CNC(=O)c1ccccc1)N/N=C/c1ccc([N+](=O)[O-])s1	12.4	4.15µM*	?	·	?	20.1
C[C@@H]1C[C@H]2OC(=O)C3(CO3)[C@H]2[C@H](O)[C@]2(C)C(=O)C3OC3[C@@H]12 (stereo partly specified)	40.0*	?	-24.5%	10.0%	11.7µM*	20.8*
COc1ccccc1NS(=O)(=O)c1ccc(NC(=O)c2[nH]nc(OC)c2[N+](=O)[O-])cc1	-4.3	?	1.0%	-18.7%	-6.8%	1.8
CCOC(=O)C1CCCN(C(=O)c2ccc3c(c2)OCO3)C1 (stereo unspecified)	-4.9	·	1.9%	4.4%	-14.5%	7.5
N/C(Cn1cncn1)=N\OC(=O)c1ccc(Cl)cc1Cl	57.6	43.3%	21.9%	·	60.5%	9.0
Cc1ccc(-c2nc(CS(=O)(=O)CC(=O)N3CC(C)CC(C)C3)c(C)o2)cc1 (stereo unspecified)	7.1	?	2.24µM*	-26.6%	23.7%	-2.9
COc1ccc(C2SCC(=O)Nc3c2c(C)nn3-c2ccccc2)cc1 (stereo unspecified)	-5.0	-7.0%	-6.1%	-4.5%	·	-3.0
Cc1ccccc1OCC(=O)Nc1cc(S(=O)(=O)N2CCOCC2)ccc1N1CCCC1	·	7.38µM*	-4.4%	·	10.4µM*	·
Cc1[nH]ccc(=O)c1OCc1c(Cl)cccc1Cl	32.5	2.4%	-2.8%	2.1%	-1.9%	-1.5
CCC(C)c1ccc(NC(=O)CC(C)=O)cc1 (stereo unspecified)	13.9	8.1%	0.3%	0.0%	·	20.6*
CSCc1ccc(C(=O)Nc2cccc(C)c2C)cc1	21.4	120.3%	-6.9%	14.5%	108.6%	48.6*
COC(=O)c1ccc2c(=O)n(CC3CCCO3)c(SCC(=O)Nc3ccccc3Cl)nc2c1 (stereo unspecified)	-11.5	10.4µM*	1.6%	10.9%	·	-4.0
O=C1NC(=S)N(C(=O)c2ccc(F)cc2)/C1=C/c1ccccc1	21.1	0.0%	-3.4%	-37.8%	3.8%	14.4*
CC(=O)N1CCc2cc(S(=O)(=O)NC(Cc3ccccc3)C(=O)O)ccc21 (stereo unspecified)	6.3	16.5µM*	3.4%	-2.9%	15.5%	-0.9
COc1cccc(-c2csc(NC(=O)C3CC3)n2)c1	39.8	211.8%	3.6%	-60.5%	·	18.0
Cn1cccc1CC(=O)N/N=C/C=C/c1ccccc1	82.4*	45.0%	-18.9%	-0.8%	56.6%	24.7*
NC(=O)c1nn(-c2ccc(Cl)cc2Cl)c(=O)cc1O	-14.0	?	-1.5%	·	13.4%	-0.9
CC(=O)Nc1ccc(NC(=O)c2ccco2)cc1	71.2*	·	-18.3%	5.6%	89.9%	30.7*
CC(C)c1ccc(NC(=O)C(C)N(c2ccccc2)S(C)(=O)=O)cc1 (stereo unspecified)	·	·	-0.5%	·	·	·
CCOc1ccc(C(=O)Nc2ccc(N3CCN(S(C)(=O)=O)CC3)cc2)cc1[N+](=O)[O-]	12.7	9.28µM*	·	2.9%	-4.4%	-2.3
CCOc1cccc2sc(N(CCN(CC)CC)C(=O)c3ccco3)nc12	·	·	-0.3%	·	·	·
Cc1cc(/C=C(\C#N)C(=O)NC2CC2)c(C)[nH]1	93.7*	53.2%	-18.0%	6.6%	165.2%	68.3*
Cc1ccc(/C(N)=N/OC(=O)Cc2ccccc2)cc1	54.4*	6.2%	-3.7%	1.1%	103.4%	52.5*
CCc1cc(C(=O)Nc2ccccc2)cs1	106.0*	28.9%	-7.5%	-73.3%	58.1%	40.7*
COc1cc(C(=O)Oc2ccccc2/C=N/NC(=O)c2ccc(C)cc2)cc(OC)c1OC	118.0*	?	7.8%	-25.1%	?	87.2*
SMILES	Shiga inhibitor	Pf growth 96h	Sm TGR inh	NS1 inh	Pf growth 48h	Cycloheximide cs
CCCCOc1ccccc1Cn1c(=O)oc2ccccc21	-8.8	15.8%	1.9%	-3.1%	-0.1%	-1.1
c1ccc(CCn2nnnc2C(c2cccnc2)N2CCN(c3ccccc3)CC2)cc1 (stereo unspecified)	-2.9	4.0%	2.0%	-57.4%	?	-3.7
COC(=O)[C@@]12CCCCN1[C@H](c1ccc(-c3ccc(C(C)=O)cc3)c(OC)c1)[C@@H]1C(=O)N(C)C(=O)[C@@H]12	·	?	?	·	8.28µM*	·
CCc1ccccc1NC(=O)CN1C(=O)c2cccnc2Oc2ccc(Cl)cc21	·	·	-17.8%	·	·	·
Cc1nn(Cc2ccccc2)c(C)c1NC(=O)CSc1n[nH]c(C)c1[N+](=O)[O-]	-8.3	22.3%	-2.1%	2.1%	?	-1.6
Cc1ccccc1-n1ncc(C(C)NC(=O)c2ccco2)c1C (stereo unspecified)	54.9*	10.0%	-16.5%	1.5%	43.5%	28.5*
COc1ccc(NC(=O)C(C)n2nc(C)c3c(C)n(-c4ccccc4)nc3c2=O)cc1Cl (stereo unspecified)	·	·	1.9%	·	·	·
CN1C(=O)N(C)C(=O)C2(Cc3cc(NC(=O)c4ccc(F)cc4)ccc3N3CCCC32)C1=O (stereo unspecified)	14.7	14.7µM*	39.8µM*	?	?	10.3
O=C(Nc1ccc2c(c1)OCCO2)c1c[nH]c(=O)n(-c2ccc(F)c(Cl)c2)c1=O	-5.1	1.5%	6.4%	13.0%	2.4%	-4.4
CCOc1ccc(OCC(=O)c2c(O)c3ccccc3oc2=O)cc1	42.7	18.8%	17.8µM*	-22.6%	32.5%	3.0
COc1ccc(CCNC(=O)CNC(=O)c2nn(-c3ccc(OC)c(OC)c3)c(=O)c3ccccc23)cc1OC	-4.0	60.2%	-8.2%	-16.7%	9.28µM*	-1.8
O=C(Nc1c(C(=O)N2CCOCC2)cnn1-c1ccccc1)c1cccc(F)c1	-4.5	6.3%	-3.6%	-4.2%	7.3%	-5.8
CC(C)=CC(=O)O[C@H]1[C@@H]2[C@H](C)C(=O)O[C@@H]2C[C@@H](C)[C@@H]2[C@@H](O)CC(=O)[C@]21C	-4.9	23.8%	-16.5%	?	33.8%	-7.4
COc1ccc(C(=O)Nc2ccc3nc(C)c(C)nc3c2)cc1	129.3*	0.8%	0.7%	-11.5%	-10.5%[0.00184 µM]	39.0*
COc1ccc(-c2onc(C)c2C)cc1S(=O)(=O)NCc1ccc(Br)cc1	·	·	4.4%	·	·	·
CCOc1ccc(NC(=O)c2cc(Cl)nc3ccccc23)cc1	19.4	53.0%	-0.9%	-2.2%	24.6%	-1.1
COc1ccc(NC(=O)COc2ccc(/C=C/c3cccc[n+]3C)cc2OC)cc1	-3.6	5.4%	2.1%	-4.6%	0.928µM*	-5.0
CCNC(=S)Nc1cc(-c2ccc(Cl)cc2)[nH]n1	7.7	51.2%	0.891µM*	-56.9%	31.8%	23.6*
CNC(=S)N(CCO)Cc1cc2cc3c(cc2[nH]c1=O)OCO3	-3.6	23.7%	12.3%	11.5%	11.7%	-4.6
CCOC(=O)Cn1c(=O)n(-c2ccccc2OC)c2nc(-c3ccc(C(C)C)cc3)nc(C(N)=O)c21	·	·	1.9%	·	·	·
CCCCCCC(O)C/C=C/CCCCCCCC(=O)O (stereo unspecified)	·	-6.6%	·	·	1.7%	·
CCN(CC)S(=O)(=O)c1ccc(Cl)nc1	-9.2	-11.6%	21.3%	·	-9.7%	1.3
COc1cccc(-n2nc(-c3ccnn3-c3ccc(C)cc3)c(=O)n(C)c2=O)c1	-14.5	?	-12.8%	0.1%	·	4.8
Clc1ccc(C2[C@H]3CN(CC4CCCCC4)[C@H](c4ccccc4)C34CC2(c2ccccc2)C4)cn1 (stereo partly specified)	2.9	?	-14.6%	-6.2%	?	-3.4
c1ccc(CCn2nnnc2C(c2cccnc2)N2CCN(c3nc4ccccc4s3)CC2)cc1 (stereo unspecified)	-13.5	7.5%	0.0%	-106.2%	13.1µM*	-0.9
CCCCC(=O)OCC(=O)c1ccc(OCC)cc1	21.8*	?	-1.3%	-1.9%	18.5%	57.9*
